Our source for the inhibition values is PubChem BioAssay AID651995 (Sanford-Burnham Center for Chemical Genomics, 2013).

In all, about 2,500 compounds went through this assay and about 480 (19%) were called active. Only a sample is shown. Values without a mark were called inactive.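 How the source made its calls: active means mean inhibition above about 25% (limit read from the data); inactive means the rest.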

The assay can be described thus: Wnt3a reporter signal inhibition, confirmation, counter-screen for Gli-SUFU antagonist project, Wnt-LIGHT cells, luminescence, single concentration (AID 651995). Particulars: Wnt3a-driven luciferase reporter, at 6.25 µM, active compounds read high.
With `CC1(C)CC(=O)c2c(n(S(=O)(=O)c3ccccc3)c3ccc(NS(=O)(=O)c4ccccc4)cc23)C1`, the inhibition was 13.1%. Next, `CN1C(CC(=O)Nc2ccc(Br)cc2)c2ccccc2CC1(C)C` (stereo not drawn): -37.9%; `CC(=O)OCCC(C)C`: -9.39%; `Cc1cc(C(=O)CSc2nc(N)cc(=O)[nH]2)c(C)n1-c1cccc(F)c1`: -15.5%.

On to `O=C(CN1C(=O)c2ccccc2S1(=O)=O)N1CCc2ccccc21`, for which the inhibition is 72.4% (active). As for `CC(=O)c1c(C)[nH]c(C(=O)OCC(=O)Nc2sc3c(c2C#N)CCCC3)c1C`, the inhibition is -44.3%. The result for `C=CCOC(=O)C1=C[C@@H](c2ccc3c(c2)OCO3)C[C@@H](OCCCCO)O1` reads -7.34%. Regarding `O=c1c2ccccc2nc2n1C(CSCc1cccc(C(F)(F)F)c1)CS2` (stereo not drawn), the inhibition was 24.2%. For `O=C(C[C@H]1C/C=C\C[C@@H](NC(=O)OCC2c3ccccc3-c3ccccc32)C(=O)O[C@@H](c2ccccc2)CNC1=O)N[C@H](CO)Cc1ccccc1`, the inhibition was -44.6%. In the case of `CC(C)(CNC(=O)c1ccc(Cl)c(S(=O)(=O)N2CCc3ccccc3C2)c1)N1CCOCC1`, the inhibition was -21.4%. Next, `CCCCNc1nc2c(c(=O)n(C)c(=O)n2C)n1Cc1cccc(OC)c1`: 36.1% (active). The result for `COc1cccc(-n2cc(C(=O)O)c3ccccc3c2=O)c1` reads 20.7%; that for `CNc1ccc(SC#N)cc1`, -9.54%. Turning to `O=C(Cn1cc(C(=O)C2CC2)c2ccccc21)Nc1ccccc1Cl`, the inhibition was 26.6% (active). For the compound `Cc1cc2[nH]ncc2cc1NC(=S)NC(=O)c1ccccc1`, the inhibition is -34.9%. Next, `Cc1cccc2nc(CSc3nc4[nH]ncc4c(=O)n3-c3cccc(Cl)c3)cc(=O)n12`: 33.2% (active); `CN(C)CCN(C(=O)C1CCCCC1)c1nc2cc3c(cc2s1)OCO3`: -21.9%. With `Cc1cc([N+](=O)[O-])c(-c2ccc(/C=N/n3cnnc3)o2)cc1Cl`, the inhibition is -8.22%. Next, `CCCOc1ccc(Cc2c(Cl)nc(SC)nc2NC)cc1`: 26.9% (active); `CC(C)Oc1ccc(CN2CCC(n3nccc3NC(=O)c3cccnc3)CC2)cc1`: -35.7%; `CC(=O)Nc1ccc(NC(=O)c2ccc3c(c2)C(=O)N(c2ccccc2C)C3=O)cc1`: 3.62%. The result for `Cc1c(Cl)c([N+](=O)[O-])nn1Cc1ccc(C(=O)N/N=C\c2cc(Cl)ccc2O)o1` reads 61.7% (active); that for `COc1ccccc1/C=C/CN1CCC(CO)(Cc2ccccc2)CC1`, 3.26%; that for `Cc1nonc1C1CCCN1C(=O)c1cc(COc2cccc(C(F)(F)F)c2)on1` (stereo not drawn), -42%. The result for `COc1ccc(NC(=O)[C@H](NC(=O)[C@@H]2Cc3ccccc3CN2)c2ccccc2)cc1` reads -2.11%; that for `COC(=O)Cc1[nH]n(-c2nc3ccccc3s2)c(=O)c1C(C)=Nc1ccc(OC)cc1`, 104% (active).

Consider `O=C(NCCOCc1ccc(Cl)cc1)c1ncn[nH]1`, for which the inhibition is 33.3% (active).

In the case of `C=CCC1(CC=C)CCCN1C(=O)c1cc(COc2ccc(-n3cncn3)cc2)on1`, the inhibition is -17%. In the case of `Cc1nn(C)c(Cl)c1CN1CCC(n2nccc2NC(=O)C2CCCC2)CC1`, the inhibition was -36.2%.

For the compound `CCN(CC)CCNC(=O)c1ccc(NC(=O)c2cc(-c3ccncc3)nc3ccccc23)cc1`, the inhibition was -2.49%. On to `Cc1ccc(-c2nc3c(cnn3-c3ccccc3)c(=O)o2)cc1`, for which the inhibition is 4.18%.

Consider `CCCCC(=O)NC(c1ccc(OC)c(OC)c1)c1ccc2cccnc2c1O` (stereo not drawn), for which the inhibition was 53.4% (active). The result for `CSc1ncccc1C(=O)Nc1nc2ccc(F)cc2s1` reads 81.3% (active); that for `CC(C)C(=O)Nc1nnc(SCC(=O)N2C(C)CCCC2C)s1` (stereo not drawn), -26.6%. For `Cc1cccc(NS(=O)(=O)c2ccc(-c3cnc(C4CC4)o3)cc2)c1`, the inhibition was -40.9%. Next, `Cc1ccc(S(=O)(=O)N(Cc2cc3ccccc3[nH]c2=O)CC2CCCO2)cc1` (stereo not drawn): 1.8%. The result for `Brc1c(CSc2nncc3ccccc23)nc2ccccn12` reads 1.67%; that for `CCc1c(C)nc2cc(C)[nH]n2c1=O`, -9.69%; that for `c1ccc(-n2nnnc2N2CCOCC2)cc1`, -14.5%. The result for `CC1CC2=C(CC1/C=N/NC(N)=S)C(C)(C)CCC2` (stereo not drawn) reads 21.2%; that for `COc1ccc2nc(SCC(=O)Nc3c(C)cc(C)cc3C)[nH]c2c1`, -15%. Take `COc1cc(C(=O)OC2CCOC2=O)c([N+](=O)[O-])cc1OC` (stereo not drawn): the inhibition is 1.38%. Next, `c1c2c(cc3sc(N4CCCCC4)nc13)OCCO2`: 85.8% (active); `CCN(CC)S(=O)(=O)c1ccc(Cl)c(C(=O)NC(C)C(c2cccs2)N2CCCC2)c1` (stereo not drawn): -35.1%.

For the compound `CCC(Cc1ccccc1)NC(=O)C1CCCCC1` (stereo not drawn), the inhibition is -4.89%.

As to `COc1ccccc1CCNC(=O)C(=O)NCCC1CCCCN1S(=O)(=O)c1cccs1` (stereo not drawn), the inhibition was -17.3%. The result for `C=CCn1c(SCC(=O)CC(=O)OCC)nc2cc(C(=O)N3CCC(C(N)=O)CC3)ccc2c1=O` reads -31.2%; that for `Cn1c(=O)c2c(nc(NCCc3ccccc3)n2Cc2ccccc2)n(C)c1=O`, -9.98%; that for `CN(C)C(CNC(=O)Cc1ccc([N+](=O)[O-])cc1)c1ccccc1` (stereo not drawn), -27%. As to `COc1ccc2c(C)cc3nnnn3c2c1`, the inhibition is -7.11%. Regarding `COc1ccc(OC)c(/C=N/NC(=O)c2ccc[n+](CC(=O)c3ccccc3)c2)c1`, the inhibition is 2.64%. As to `CC1(C)CC2CC(C)(CN2c2ncnc3ccc(Br)cc23)C1` (stereo not drawn), the inhibition was 19%. Next, `C=CCOc1nc2c(c(=O)n(C)c(=O)n2C)n1Cc1ccc(Cl)cc1Cl`: -18%. The result for `O=C(Nc1ccnn1C1CCN(C/C=C/c2ccc(F)cc2)CC1)C1CCCC1` reads -63.4%; that for `C/C(=N\Nc1ccc(Cl)nn1)c1ccccc1O`, -26.7%; that for `CN(c1ccc2nc3ccccc3c(=O)n2n1)C1CCCCC1`, 101% (active). Turning to `COc1ccc(Cn2c(-c3ccc(Cl)cc3)c[n+]3ccccc23)cc1`, the inhibition is -74.3%. For the compound `CC(=O)/C(=N\Nc1ccc(Cl)cc1Cl)Sc1cccc2cccnc12`, the inhibition is -140%.
